In the library only some 6% were active in any assay of this set; here they are far more common.
D1 antagonist – human D1 dopamine receptor antagonism | P21728 | HEK293 TREx D1 cells, calcium flux, dopamine EC80; stronger effect = lower value | activity change, negative = inhibition, % at 10 µM | actives 3.2% (n = 360,000); in the data active = activity change below about -30%
Target sequence (P21728 whole entry, looked up): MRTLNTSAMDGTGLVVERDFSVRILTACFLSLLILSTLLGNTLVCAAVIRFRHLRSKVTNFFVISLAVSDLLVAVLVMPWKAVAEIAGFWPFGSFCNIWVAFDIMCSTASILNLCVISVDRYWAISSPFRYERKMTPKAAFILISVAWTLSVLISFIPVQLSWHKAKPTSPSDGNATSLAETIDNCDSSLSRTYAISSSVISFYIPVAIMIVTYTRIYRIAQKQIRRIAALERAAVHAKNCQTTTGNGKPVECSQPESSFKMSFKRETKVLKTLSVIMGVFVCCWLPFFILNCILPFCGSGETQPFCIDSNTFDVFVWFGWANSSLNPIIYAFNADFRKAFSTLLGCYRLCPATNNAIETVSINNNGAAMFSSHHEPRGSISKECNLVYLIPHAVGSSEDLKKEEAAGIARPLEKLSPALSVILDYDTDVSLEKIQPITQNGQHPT
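Using tetracycline-induced force-coupled D1 Hek293 cells and a calcium dye, signals were followed for 180 s after compound, then for 180 s after EC80 dopamine, to detect inhibitors.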
D3 antag – antagonists of human D3 dopamine receptor | P35462 | D3R cells, DiscoveRx beta-arrestin luminescence, antagonist mode; stronger effect = lower value | max response, negative = inhibition, % | actives 2.5% (n = 360,000) | AID 652054; in the data active = max response below about -50%; inconclusive = no clear call, values can overlap the other calls
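Cells expressing the human receptor were seeded at 1500 cells/well, incubated overnight at 37 degrees C in 5% CO2, then exposed to library compounds with dopamine controls for 90 minutes at 37 degrees C before luminescent detection.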
D1 PAM – human D1 dopamine receptor positive modulation; HEK293 TREx D1 cells, calcium flux, dopamine EC20 potentiation; potentiation, % at 10 µM; actives 0.036% (n = 360,000); in the data active = potentiation above about 30%
D1 agonist – agonists of human D1 dopamine receptor; P21728; HEK293 T-REx D1 cells, calcium flux, agonist mode; activation, % at 2 µM; actives 1% (n = 360,000); in the data active = activation above about 30%
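Inducible HEK293 T-REx D1 cells, force-coupled to calcium signalling, were plated at 4000 cells/well with tetracycline and held overnight at 30 C. After no-wash calcium dye loading, compound-evoked calcium rise over 180 s flagged agonists.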
D3 ag – activates the human D3 dopamine receptor; D3R DiscoveRx beta-arrestin cells, luminescence, 90 min; actives 0.58% (n = 410,000); max activation, %; in the data active = max activation above about 30%
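Agonist-mode cell screen: cells plated at 1500/well and incubated overnight at 37 °C, then exposed to library compounds for 90 min at 37 °C. Detection reagent was added for 30–60 min at room temperature, and luminescence was read.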
Each line names hits and unclear results; the compound was inactive in the other large screens.

NC(=O)C1CCN(C(=O)CC2(CC(=O)O)CCCC2)CC1	none
Cc1ccc(S(=O)(=O)N/N=C/c2ccc3nccnc3c2)cc1	D3 antag inconclusive, D3 ag 52
CCOc1ncccc1C(=O)OCC(=O)Nc1ccc(S(=O)(=O)N2CCCC2)cc1	D1 antagonist -56
Cc1cc(C)c(C#N)c(SCc2ccccc2[N+](=O)[O-])n1	none
CN(C)c1ccc(/C=C/c2cc[n+](C)cc2)cc1	D3 antag inconclusive
CNc1nc(N)nc(-c2cc(Cl)ccc2OC)n1	D1 antagonist -30, D3 antag inconclusive
COCCN1C=C2C(=O)C(C)(OC(=O)c3cccs3)C(=O)C=C2C=C1CCCC(=O)OC (stereo unspecified)	D1 antagonist -36
Cc1ccc(NC2CCCN(C(=O)CCN3CCOCC3)C2)cc1C (stereo unspecified)	none
CCc1ccc(NC(=O)CC2C(=O)N(c3ccc(Cl)cc3)C(=O)N2Cc2cccs2)cc1 (stereo unspecified)	D3 ag 43 (no result: D3 antag)
Cc1c(Cl)cccc1NC(=O)CSc1nc(=O)n(Cc2ccncc2)c2c1CCC2	none (no result: D1 antagonist, D3 antag)
O=C(NCc1cccnc1)c1ccc(COc2ccc(Cl)cc2)cc1	D1 antagonist -32
CCNC(=O)C/C(C)=N/NC(=O)C12CC3CC(CC(C3)C1)C2	D1 antagonist -32
Cc1cc2c(s1)c1cnn(Cc3ccc(C(F)(F)F)cc3F)c(=O)c1n2C	none (no result: D3 antag, D3 ag)
CC(CSC(=O)c1ccccc1)C(=O)N1c2ccccc2CC1C(=O)O (stereo unspecified)	D3 antag inconclusive (no result: D1 antagonist, D1 PAM, D1 agonist)
COc1ccc2c(/C=C/c3cc[n+](C)cc3)c[nH]c2c1	none
COc1ccc(S(=O)(=O)Oc2ccc3c(c2)O/C(=C\c2cccnc2)C3=O)cc1	none
C[C@H](NC(=O)c1nc[nH]c1C(=O)NC1CCN(C(=O)OC(C)(C)C)CC1)C(=O)OCc1ccccc1	D3 ag 33.6
CCOC(=O)c1cccc(NC(=O)NCc2ccc3c(c2)CCN3C(=O)CC)c1	none (no result: D3 antag)
CCN(CCO)c1ccc(Nc2cc(-c3ccc(-c4ccccc4)cc3)ncn2)cc1	none (no result: D1 antagonist, D1 PAM, D1 agonist)
Cc1ccccc1Nc1nnc(SCC(=O)NCc2cccs2)s1	D1 antagonist -41
Cc1cnccc1NC(=O)c1cccs1	D1 antagonist -40.7
Cc1cc(C(=O)OCC(=O)Nc2sc3c(c2C#N)CCC(C)C3)c2ccccc2n1 (stereo unspecified)	none
O=C(CNS(=O)(=O)c1ccccc1Br)OCC(=O)N1CCc2ccccc21	D1 antagonist -57
Cc1ccccc1-c1cc(C(=O)NCc2ccc3c(c2)OCO3)n(CC2CC(c3cccnc3)=NO2)n1 (stereo unspecified)	none (no result: D1 antagonist)
Cc1cc(=O)oc2cc(OCc3ccc(C(=O)N4CCN(c5ccc([N+](=O)[O-])cc5)CC4)cc3)ccc12	none
CCOC(=O)c1[nH]c(C)c(C(=O)NC)c1C	none
O=C(NC1CCN(Cc2ccc(Cl)c(Cl)c2)CC1)c1ccccc1	D1 antagonist -33, D3 antag -99
Fc1cccc(CSc2nc(NCCc3ccccc3)c3ccccc3n2)c1	D1 antagonist -45.7 (no result: D3 antag)
CCN1CCN(CC(=O)c2c[nH]c3ccccc23)CC1	none
O=C(COC(=O)c1cc[n+]([O-])cc1)NCc1ccccc1Cl	none
CC1CCCN(C(=O)CN2CCC(c3nc4ccc(Cl)cc4[nH]3)CC2)C1 (stereo unspecified)	none
CCCCCc1cc(=O)oc2c(C(CCN3CCCC3)c3ccc(N(C)C)cc3)c(OC)cc(OC)c12 (stereo unspecified)	D3 antag inconclusive
CC(C)(C)c1ccc(OCCSc2nc(-c3cccs3)nc3cc(=O)[nH]n23)cc1	D3 ag 37.1 (no result: D3 antag)
Cc1ccc(NC(=O)CN(C)C(=O)CSc2nc3ccccc3c(=O)n2Cc2ccco2)cc1	D1 antagonist -33
COc1ccc(C2CC(c3ccccc3)=NN2S(=O)(=O)c2ccccc2)c(OC)c1 (stereo unspecified)	none
COc1cc(C(=O)Nc2ccc3c(c2)C(=O)c2ccccc2C3=O)cc(OC)c1OC	D1 antagonist -50
CCN1CCN(c2ncc3c(n2)CCN(Cc2cc(Br)cs2)C3)CC1	none (no result: D3 antag)
N=C1/C(=C/c2ccco2)C(=O)N=C2SC(CC(=O)N3CCCC3)=NN12	none
N#C/C(=C\c1ccc(O)cc1)C(=O)NCc1cccc(Cl)c1	D1 agonist 53
C=CCN(c1ccccc1)S(=O)(=O)c1cccc(C(=O)NC2CCN(Cc3ccccc3)CC2)c1	D1 antagonist -37, D3 antag -79
Cc1cc2ccccc2n1-c1ccc(C(=O)N2CCC(C(=O)NCc3ccc(F)cc3)CC2)s1	none (no result: D3 antag)
CCCCn1c(NC(=S)Nc2ccccc2)nc2ccccc21	D3 ag 32
Cc1cc(O)ccc1Nc1nc(-c2cccs2)cs1	none
COc1ccc(CN2CCC[C@]3(N[C@H](c4ccc(C(F)(F)F)cc4)[C@@H]4C(=O)N(Cc5ccccc5)C(=O)[C@@H]43)C2=O)cc1	none (no result: D1 antagonist, D1 PAM, D1 agonist)
O=C(CN1C(=O)C2C3C=CC(C3)C2C1=O)Nc1ccc(C(=O)O)cc1 (stereo unspecified)	D1 antagonist -30
c1ccc(-n2cc(CNCCc3cscn3)c(-c3ccc4c(c3)OCO4)n2)cc1	D3 antag -62
CCOC(=O)c1c(NC(=O)CC)sc2c1CCN(Cc1ccccc1)C2	none
Cc1ccc(C)c(Cn2nc(-c3cc(C)ccc3C)ccc2=O)c1	none
Cc1cccc(C)c1Nc1nnc(SCC(=O)NCc2cccs2)s1	none
O=C(Nc1nnc([C@@H]2C[C@H](O)[C@@H](CO)O2)s1)c1cccc(Cl)c1	none (no result: D1 antagonist, D1 PAM, D1 agonist)
C/C(=N\NC(=O)c1nnn(-c2nonc2N)c1-c1cccs1)c1ccc(C)cc1	D1 agonist 87.0
Cc1ccc(C(NC(=O)C2CCN(CCOc3ccccc3)CC2)c2ccccn2)cc1 (stereo unspecified)	D3 antag -70 (no result: D1 antagonist, D1 PAM, D1 agonist)
COc1ccc(NC(=O)C2CCN(S(=O)(=O)c3ccc(N4CCCC4=O)cc3)CC2)c(OC)c1	none
Cn1c(=O)oc2cc(S(=O)(=O)N3CCC(C(=O)NCc4ccccc4Cl)CC3)ccc21	none
CCS(=O)(=O)c1ncc(Cl)c(C(=O)N2CCN(c3cccc(Cl)c3)CC2)n1	D1 antagonist -31 (no result: D3 antag)
O=C(c1cc(-c2ccc(Cl)cc2)on1)N(Cc1cccc(F)c1)Cc1ccco1	D1 agonist 33.4 (no result: D3 antag)
OC(CN1CCN(c2ccccc2Cl)CC1)c1ccccc1 (stereo unspecified)	D3 antag -84.3
FC(F)(F)c1nc2ccccc2[nH]1	none
OC(COc1ccc2c(c1)CCC2)CN1CCN(c2ccccc2F)CC1 (stereo unspecified)	D3 antag inconclusive, D3 ag 32
CC(=O)Nc1ccc(C(=O)CN2C(=O)NC3(CCCc4ccccc43)C2=O)c(F)c1 (stereo unspecified)	none (no result: D1 antagonist, D1 PAM, D1 agonist)

Compound activity as filed in PubChem.
